Test systems include NCI-H23 lung; NCI-H226 lung; NCI-H322M lung; HOP-62 NSCLC; NCI-H460 lung; HOP-92 NSCLC; NCI-H522 lung; A549/ATCC NSCLC; 786-0 renal; COLO 205 colon; DU-145 prostate; K-562 leukemia; MALME-3M melanoma; MDA-MB-231 breast; RXF 393 renal; SF-268 CNS; SF-295 CNS; SF-539 CNS; UACC-257 melanoma; M14 melanoma.
Experiment in all cases: NCI-60 one-dose screen, 48 h (100 = growth as untreated, 0 = no growth, -100 = all killed)
Settings in all cases: 10 µM unless noted

The structures appear in SMILES notation. This is part of a sample that, as a whole, favours compounds with a hit. Of some 83,000 tested, about 20% had one in any assay.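 A percent growth of 40 corresponds to 60% growth inhibition; 0 means no net growth; -100 means all cells died. Active threshold: below 10.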 Unmarked numbers belong to inactive results. Activity calls are given as the source filed them.

For `C#C[C@]1(O)CC[C@H]2[C@@H]3CC=C4c5sc(Nc6cc(Cl)ccc6OC)nc5CC[C@]4(C)[C@H]3CC[C@@]21C`, the growth with NCI-H23 lung is 33.4%; in the assay with NCI-H226 lung it was 52.4%; in the assay on NCI-H322M lung it was 53.2%; with HOP-62 NSCLC it was 32.5%; with NCI-H460 lung, 17%; with HOP-92 NSCLC, -0.0409% (active). In addition, the growth in the assay on NCI-H522 lung is 52.8%; with A549/ATCC NSCLC, 28.7%; in the assay on 786-0 renal it was -32.3% (active); in the assay with COLO 205 colon, 21.8%; in the assay with DU-145 prostate, 19.1%; in the assay on K-562 leukemia, 4.32% (active). Further, the growth in the assay on MALME-3M melanoma was 12.1%; in the assay on MDA-MB-231 breast it was 43.6%; with RXF 393 renal, -74.9% (active); in the assay with SF-268 CNS, 24.6%; in the assay with SF-295 CNS, -62.4% (active); in the assay with SF-539 CNS, -22.1% (active). For the same compound, the growth with UACC-257 melanoma was -16.3% (active); with M14 melanoma it was -51.7% (active).

For the compound `CC1=C(C)C(=O)C(Nc2cccc(C(=O)OC(C)(C)C)c2)=CC1=O`, the growth is 28.8% in the assay on NCI-H23 lung; 64.5% in the assay with NCI-H226 lung; 94.5% in the assay on NCI-H322M lung; 78.4% in the assay on HOP-62 NSCLC; 93.1% in the assay on NCI-H460 lung; 78.8% with HOP-92 NSCLC. Also, the growth in the assay on NCI-H522 lung is 82.2%; in the assay with A549/ATCC NSCLC, 106%; with 786-0 renal, 89.9%; in the assay on COLO 205 colon, 107%; in the assay on DU-145 prostate, 69.9%; in the assay on K-562 leukemia it was 77.2%. Besides, the growth in the assay on MALME-3M melanoma was 64.9%; in the assay on MDA-MB-231 breast it was 66.2%; in the assay with RXF 393 renal it was 73.4%; in the assay with SF-268 CNS it was 80.5%; in the assay on SF-295 CNS, 94.3%; in the assay with SF-539 CNS, 89.9%. For the same compound, the growth in the assay with UACC-257 melanoma was 62.5%; in the assay with M14 melanoma it was 88.3%.

With `C=C1CCc2nc(SCC(=O)O)ccc2N1`, the growth in the assay on NCI-H23 lung was 95.6%; in the assay with NCI-H226 lung it was 99%; in the assay on NCI-H322M lung, 105%; with HOP-62 NSCLC it was 103%; in the assay on NCI-H460 lung it was 102%; with HOP-92 NSCLC it was 120%. The growth with NCI-H522 lung is 96.7%; in the assay with A549/ATCC NSCLC, 108%; in the assay with 786-0 renal, 106%; with COLO 205 colon, 107%; in the assay with DU-145 prostate it was 110%; with K-562 leukemia, 98.5%. The growth with MALME-3M melanoma is 104%; in the assay with MDA-MB-231 breast it was 105%; in the assay on RXF 393 renal, 94.1%; in the assay on SF-268 CNS it was 103%; in the assay on SF-295 CNS, 104%; with SF-539 CNS it was 101%. Further, the growth is 105% in the assay on UACC-257 melanoma and 94.8% with M14 melanoma.

On to `Cc1ccc(CSC2=C(Cl)CN(c3ccc(Cl)cc3)C2=O)cc1`, for which the growth in the assay on NCI-H23 lung was 105%; in the assay on NCI-H226 lung, 98.4%; in the assay on NCI-H322M lung, 104%; in the assay with HOP-62 NSCLC it was 103%; in the assay on NCI-H460 lung, 103%; with HOP-92 NSCLC, 95.2%. For the same compound, the growth in the assay with NCI-H522 lung is -4.44% (active); in the assay with A549/ATCC NSCLC, 104%; with 786-0 renal, 105%; in the assay on COLO 205 colon it was 129%; with DU-145 prostate, 108%; in the assay on K-562 leukemia it was 100%. Also, the growth in the assay with MALME-3M melanoma is 96.9%; in the assay with MDA-MB-231 breast it was 107%; in the assay with RXF 393 renal, 111%; in the assay on SF-268 CNS, 108%; in the assay with SF-295 CNS, 101%; in the assay with SF-539 CNS, 103%. The growth in the assay on UACC-257 melanoma and in the assay with M14 melanoma was 107% throughout.

In the case of `N#Cc1c(-c2cccs2)cc(-c2cnccn2)nc1SCC(=O)N/N=C/c1ccccc1`, the growth in the assay on NCI-H23 lung was 40.8%; in the assay with NCI-H226 lung, 50.8%; in the assay on NCI-H322M lung it was 63.5%; with HOP-62 NSCLC it was 31.1%; with NCI-H460 lung it was 17%; in the assay with HOP-92 NSCLC, 42.3%. For the same compound, the growth was 67.3% with NCI-H522 lung; 46.8% in the assay on A549/ATCC NSCLC; 17.9% in the assay with 786-0 renal; 66.2% in the assay on COLO 205 colon; 14% in the assay with DU-145 prostate; 46.5% in the assay with K-562 leukemia. Moreover, the growth in the assay on MALME-3M melanoma was 4.87% (active); in the assay on MDA-MB-231 breast, 46.5%; in the assay with RXF 393 renal it was -16.4% (active); with SF-268 CNS it was 56.4%; in the assay with SF-295 CNS, 60.9%; with SF-539 CNS, 56.1%. In addition, the growth in the assay with UACC-257 melanoma was 68.2%; with M14 melanoma, 37%.

Take `Cc1ccc(-c2nc(SCC(=O)c3ccccc3)nc(Nc3ccc(S(N)(=O)=O)cc3)c2C#N)cc1`: the growth in the assay on NCI-H23 lung is 34.5%; in the assay on NCI-H226 lung, 71.4%; with NCI-H322M lung, 99.5%; with HOP-62 NSCLC, 26.2%; with NCI-H460 lung it was 65.2%; in the assay on HOP-92 NSCLC, 37.6%. Moreover, the growth in the assay with NCI-H522 lung is 87.1%; in the assay on A549/ATCC NSCLC, 87.4%; with 786-0 renal, 46.3%; with COLO 205 colon it was 101%; in the assay on DU-145 prostate, 60.7%; in the assay on K-562 leukemia, 70.1%. Further, the growth with MALME-3M melanoma is 33.6%; with MDA-MB-231 breast, 33%; in the assay on RXF 393 renal, 51.7%; in the assay with SF-268 CNS, 76.7%; in the assay with SF-295 CNS it was 36.7%; in the assay on SF-539 CNS, 18.3%. The growth is 97.4% with UACC-257 melanoma and 36.7% with M14 melanoma.

In the case of `CC(=O)c1c([Si](C)(C)C)c2cc(C#N)ccn2c1C(=O)c1ccc(Br)cc1`, the growth was 84.1% in the assay on NCI-H23 lung; 76.9% in the assay with NCI-H226 lung; 85.3% with NCI-H322M lung; 88.3% in the assay on HOP-62 NSCLC; 95.5% in the assay on NCI-H460 lung; 81.9% in the assay on HOP-92 NSCLC. Moreover, the growth was 70.5% with NCI-H522 lung; 90.3% in the assay on A549/ATCC NSCLC; 76.5% with 786-0 renal; 104% in the assay with COLO 205 colon; 99.9% with DU-145 prostate; 82.4% in the assay with K-562 leukemia. Besides, the growth was 92.9% in the assay on MALME-3M melanoma; 85.4% in the assay on MDA-MB-231 breast; 78.5% in the assay with RXF 393 renal; 79.1% in the assay on SF-268 CNS; 90.9% with SF-295 CNS; 95.5% in the assay on SF-539 CNS. Further, the growth in the assay with UACC-257 melanoma is 101%; in the assay on M14 melanoma it was 97.4%.

Consider `Cn1c2nc3ccccc3c-2cc2ccccc21`, for which the growth is 44.9% with NCI-H23 lung; 53% in the assay with NCI-H226 lung; 4.32% (active) with NCI-H322M lung; 51.3% with HOP-62 NSCLC; 13.4% in the assay with NCI-H460 lung; 57.2% in the assay with HOP-92 NSCLC. The growth in the assay with NCI-H522 lung is 41.6%; in the assay on A549/ATCC NSCLC, 28.4%; in the assay with 786-0 renal, 38%; in the assay with COLO 205 colon it was 26%; with DU-145 prostate, 30.9%; with K-562 leukemia it was 21.1%. For the same compound, the growth was 36.6% with MALME-3M melanoma; 36.1% in the assay on MDA-MB-231 breast; 43.3% with RXF 393 renal; 57.3% in the assay on SF-268 CNS; 39.6% in the assay on SF-295 CNS; 39.1% in the assay with SF-539 CNS. Also, the growth in the assay on UACC-257 melanoma was 49.2%; in the assay on M14 melanoma, 48.3%.

Source of the values: PubChem BioAssay (NCI).
